“And” between values parts separate entries of the source, which are not always exact repeats. Equal values may be shown once. The source made the active and inactive calls.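 The calls were made as follows, unless noted: active = inhibition at or above 50% relative to wild type and mutant plate controls; inactive = inhibition below 50%.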
Key:
[1] = reduction of polyQ htt aggregates in cells – imaging, exon1htt(103Q)mCFP cells, high-content imaging, primary screen (AID 483;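 active = visual image review flags a hit and inhibition of aggregation exceeds 20%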;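 also: compound exposure lasted 3 days before fixation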;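 as to nuclei count: percent of the per-plate median nuclei count of sample wells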); settings: exon1htt(103Q)mCFP cell line, aggregate imaging, at 2 µM; inhibition of aggregation: stronger effect = higher value; nuclei count: measured here: cell count, toxicity
[2] = endothelial E-selectin expression blockers – imaging, HUVEC, immunofluorescence, MLSMR starter and 10KST1 sets, primary screen (AID 487;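 active = visually confirmed hit in the image check and inhibition above 20%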;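 as to inhibition: signal is fraction of cell area covered by stained E-selectin grains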;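 as to nuclei count: 100% = median nuclei count of all wells on the same plate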); settings: HUVEC TNFalpha-induced E-selectin immunofluorescence imaging, at 2 µM; inhibition: stronger effect = higher value; nuclei count: measured here: cell number, toxicity
[3] = Primary imaging screen for DUSP6 inhibitors that restore phospho-Erk in transfected HeLa cells, chemical complementation (AID 609;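 active = compounds giving at least 50% inhibition in the cell-based MKP-3 phosphatase rescue imaging test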;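 as to inhibition: phospho-Erk level distribution per well compared with pooled transfected vehicle control wells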); settings: HeLa MKP-3 transfected, phospho-Erk imaging KS statistic, at 10 µM, cells stimulated with TPA for 15 min
[4] = target: Dual specificity protein phosphatase 6 (Homo sapiens) (UniProt Q16828); assay: as above; settings: HeLa MKP-3 transfected, phospho-Erk imaging KS statistic; at 10 µM; stronger effect = higher value; cells stimulated with TPA for 15 min
[5] = target: Voltage-gated potassium channel subunit beta-2 (Rattus norvegicus) (UniProt P62483); assay: inhibitors of rat Kvbeta2 reductase activity – biochemical, NADPH fluorescence, primary screen (AID 622;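 active = fluorescence slope higher than the sample average by over 3 SD, cut at about -0.22 in these data, passing the limit was not always enough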;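 also: slope of raw intensity against log time taken from 70 to 1610 s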); settings: recombinant KvBeta, 4-cyanobenzaldehyde reduction, at 10 µM, stronger effect = higher value
[6] = target: Voltage-gated potassium channel subunit beta-2 (Rattus norvegicus) (UniProt P62483); assay: enhancers of rat Kvbeta2 NADPH turnover – biochemical, NADPH fluorescence, primary screen (AID 623;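 active = NADPH fluorescence slope more negative than the mean of all samples by about 3 SD, 99.7% confidence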;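 also: fluorescence intensity change per second fitted from 20 to 320 s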); settings: Recombinant KvBeta, NADPH fluorescence decrease slope, 10 min; at 10 µM; stronger effect = lower value
[7] = target: Alpha-2C adrenergic receptor (Homo sapiens) (UniProt P18825); assay: compounds altering alpha2C-coupled GIRK flux – cell-based, HEK293 alpha2C/GIRK1/2, thallium flux, primary screen (AID 624;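 active = fluorescence slope after compound addition differing from the mean of all screened samples at 99.7% confidence, in either direction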;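 also: slope of fluorescence ratio to pre-addition baseline per second over 15 to 24 s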); settings: thallium flux BTC fluorescence, at 10 µM, actives lie on both sides
[8] = target: Muscarinic acetylcholine receptor M4 (Homo sapiens) (UniProt P08173); assay: M4-linked GIRK flux change, two-sided – cell-based, HEK293 M4/GIRK, thallium flux, BTC-AM, M4 allosteric agonist project, primary screen (AID 625;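 active = fluorescence slope after compound addition differing from the mean of all tested samples at 99.7% confidence, mostly higher but some lower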;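 also: thallium influx through GIRK channels coupled to M4 in HEK293 cells with BTC-AM dye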); settings: at 10 µM, actives lie on both sides
[9] = inhibitors of larval lipid processing in zebrafish, primary screen, whole organism, PED6 fluorescence, gall bladder and intestine (AID 686;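 active = a full or partial loss of lipid-probe fluorescence in the fish gall bladder, intestine or both, judged by eye; inactive = no fluorescence loss, or compound toxic to the fish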;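 also: larvae 5 to 7 days old with five fish per well; signal comes from phospholipase A2 cleavage of quenched PED6 carried via bile; overnight exposure to compound and PED6 before scoring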); settings: Zebrafish larvae PED6 lipid processing, fluorescence scoring; screened at 20 µM (by protocol)
[10] = loss of swimming-algae plug formation – whole organism, Chlamydomonas reinhardtii, WT vs cilia-less mutant, absorbance, 96-well, primary screen (AID 463189); settings: Chlamydomonas reinhardtii gravitaxis, OD600 absorbance, 2 days; at 10 µM; stronger effect = higher value;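 also: 0% = wild type cc124 cells in DMSO and 100% = ciliumless bld1 mutant cells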
[11] = blockers of RIG-like receptor reporter activation – cell-based, Sendai virus stimulus, luciferase, 10K MLSCN set, TLR/RLR signaling modifier project, primary screen (AID 602276;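 active = inhibition at or above 50% at 10 µM; inactive = inhibition below 50%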;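 also: firefly luciferase from ISG56 promoter only with Renilla not read in this screen; 0% = Sendai virus plus DMSO and 100% = medium plus DMSO without virus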); settings: HEK293 RL24 IRF3 luciferase reporter, at 10 µM, stronger effect = higher value
[12] = TLR3 IRF3 reporter activation blockers – cell-based, poly I:C stimulus, luciferase, 10K MLSCN set, primary screen (AID 602277;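 active = inhibition of the reporter signal at or above 50%; inactive = inhibition below 50%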); settings: HEK293-TLR3 RL24 IRF3 luciferase reporter, at 10 µM, stronger effect = higher value
[13] = measured here: cell density z-score
[14] = measured here: nuclear c-Myc green intensity z-score
[15] = measured here: nuclear pErk red intensity z-score, stronger effect = higher value

Alpha-2C adrenergic receptor (Homo sapiens), sequence (P18825 whole entry, looked up): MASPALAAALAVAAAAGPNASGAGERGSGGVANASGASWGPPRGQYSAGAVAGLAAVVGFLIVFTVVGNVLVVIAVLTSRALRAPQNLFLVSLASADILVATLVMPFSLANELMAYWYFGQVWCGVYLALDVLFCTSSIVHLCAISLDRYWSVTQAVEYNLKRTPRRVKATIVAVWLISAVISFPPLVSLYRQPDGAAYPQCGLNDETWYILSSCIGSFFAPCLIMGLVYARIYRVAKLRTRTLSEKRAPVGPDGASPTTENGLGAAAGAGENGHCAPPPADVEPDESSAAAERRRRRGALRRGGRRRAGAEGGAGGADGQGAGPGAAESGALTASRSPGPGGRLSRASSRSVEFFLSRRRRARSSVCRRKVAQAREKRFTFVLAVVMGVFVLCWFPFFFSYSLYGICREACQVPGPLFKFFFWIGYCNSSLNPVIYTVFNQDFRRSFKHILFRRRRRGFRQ
Dual specificity protein phosphatase 6 (Homo sapiens), sequence (Q16828 whole entry, looked up): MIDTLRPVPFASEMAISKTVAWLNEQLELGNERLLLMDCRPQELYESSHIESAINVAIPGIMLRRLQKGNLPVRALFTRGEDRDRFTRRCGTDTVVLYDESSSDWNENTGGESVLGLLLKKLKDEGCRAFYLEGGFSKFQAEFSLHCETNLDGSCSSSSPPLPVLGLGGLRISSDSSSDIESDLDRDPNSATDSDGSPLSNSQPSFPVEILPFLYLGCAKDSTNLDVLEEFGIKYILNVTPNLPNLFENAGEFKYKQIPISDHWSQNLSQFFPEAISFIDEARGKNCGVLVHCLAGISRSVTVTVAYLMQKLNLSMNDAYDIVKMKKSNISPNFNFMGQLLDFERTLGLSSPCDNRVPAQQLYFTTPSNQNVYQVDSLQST
Voltage-gated potassium channel subunit beta-2 (Rattus norvegicus), sequence (P62483 whole entry, looked up): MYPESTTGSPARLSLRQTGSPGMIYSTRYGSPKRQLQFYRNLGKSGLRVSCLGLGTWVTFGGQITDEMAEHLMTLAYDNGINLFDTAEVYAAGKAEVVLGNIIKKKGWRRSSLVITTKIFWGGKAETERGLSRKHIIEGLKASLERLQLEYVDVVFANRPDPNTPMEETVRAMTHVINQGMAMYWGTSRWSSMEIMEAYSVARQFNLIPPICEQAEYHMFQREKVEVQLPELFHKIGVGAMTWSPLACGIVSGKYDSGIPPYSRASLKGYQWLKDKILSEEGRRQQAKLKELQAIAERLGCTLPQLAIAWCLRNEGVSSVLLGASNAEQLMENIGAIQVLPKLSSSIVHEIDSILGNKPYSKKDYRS
Muscarinic acetylcholine receptor M4 (Homo sapiens), sequence (P08173 whole entry, looked up): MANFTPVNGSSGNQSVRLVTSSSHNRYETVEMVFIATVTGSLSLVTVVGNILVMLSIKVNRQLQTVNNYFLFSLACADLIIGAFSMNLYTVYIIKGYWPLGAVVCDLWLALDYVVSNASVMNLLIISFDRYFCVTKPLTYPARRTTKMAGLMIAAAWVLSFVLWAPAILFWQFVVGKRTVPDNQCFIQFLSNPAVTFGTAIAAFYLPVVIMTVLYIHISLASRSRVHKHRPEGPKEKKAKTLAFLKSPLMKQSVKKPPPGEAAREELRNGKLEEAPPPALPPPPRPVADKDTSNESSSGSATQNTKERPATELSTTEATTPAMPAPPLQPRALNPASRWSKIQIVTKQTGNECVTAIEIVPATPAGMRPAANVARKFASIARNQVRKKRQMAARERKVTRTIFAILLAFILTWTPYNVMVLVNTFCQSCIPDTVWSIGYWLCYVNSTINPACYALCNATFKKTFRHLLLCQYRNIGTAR

| SMILES | inhibition of aggregation [1] | nuclei count [1] | inhibition [2] | nuclei count [2] | z-score [3, 13] | z-score [3, 14] | z-score [3, 15] | inhibition [4] | fluorescence slope [5] | NADPH fluorescence slope [6] | slope [7] | fluorescence slope [8] | outcome [9] | inhibition [10] | inhibition [11] | inhibition [12] |
| --- | --- | --- | --- | --- | --- | --- | --- | --- | --- | --- | --- | --- | --- | --- | --- | --- |
| COc1cc(NS(=O)(=O)c2ccc(N)cc2)ncn1 | 15.6% (inactive) | 100% | -87.8% (inactive) and -123% (inactive) | 109% and 156% | -0.758 and -0.797 | -0.381 and 0.601 | 1.83 and 0.0867 | 12.4% (inactive) and -1.98% (inactive) | -0.448 (inactive) and -0.477 (inactive) | -8.5e-05 (inactive) and -7.6e-05 (inactive) | 0.00452 (inactive) | 0.00587 (inactive) | inactive | 15.5% (inactive) and 12.3% (inactive) | 6.56% (inactive) | 32.2% (inactive) |
| O=C1CCc2cc(OCCCCc3nnnn3C3CCCCC3)ccc2N1 | 14.7% (inactive) | 106% | -114% (inactive) | 136% | 0.404 | -0.117 | -0.524 | 27.1% (inactive) | -0.456 (inactive) | -6.4e-05 (inactive) | 0.00334 (inactive) | – | inactive | 3.02% (inactive) and 2.15% (inactive) | -3.33% (inactive) | 20.5% (inactive) |
| CCCOc1ccc2nc(NC(=O)OC)[nH]c2c1 | -14.5% (inactive) | 98.6% | -34% (inactive) | 126% | 0.515 | 0.392 | -0.582 | 1.48% (inactive) | -0.47 (inactive) | -3.6e-05 (inactive) | 0.00449 (inactive) | – | inactive | -11.7% (inactive) | 25.2% (inactive) | 74.2% (active) |
| CC(=O)[C@H]1CC[C@H]2[C@@H]3CCC4=CC(=O)CC[C@]4(C)[C@H]3CC[C@]12C | -5.3% (inactive) | 74.7% | -153% (inactive) | 125% | -0.82 | -0.521 | -0.268 | -0.493% (inactive) | -0.446 (inactive) | -4.8e-05 (inactive) | 0.00331 (inactive) | – | inactive | 2.24% (inactive) and 8.52% (inactive) | 3.73% (inactive) | 31.6% (inactive) |
| Clc1ccc(Cn2c(CN3CCCC3)nc3ccccc32)cc1 | 13.4% (inactive) | 112% | -57.5% (inactive) | 133% | 0.217 | 0.404 | 0.417 | 1.48% (inactive) | -0.551 (inactive) | -3.2e-05 (inactive) | 0.00478 (inactive) | – | inactive; toxic | 2.55% (inactive) and 22.9% (inactive) | 16.5% (inactive) | 28.2% (inactive) |
| CCOC(=O)C1=C(C)NC(C)=C(C(=O)OC)C1c1cccc([N+](=O)[O-])c1 (stereo not given) | -10.5% (inactive) | 97.3% | -50.3% (inactive) | 103% | 1.1 | 0.446 | 0.0067 | 19% (inactive) | -0.475 (inactive) | -2e-05 (inactive) | 0.00369 (inactive) | – | – | 5.78% (inactive) and 6.95% (inactive) | 12.9% (inactive) | 43.8% (inactive) |
| CN(C)CCC(c1ccc(Br)cc1)c1ccccn1 (stereo not given) | -6% (inactive) | 111% | -39% (inactive) | 109% | -1.33 | -0.476 | 0.326 | -6.41% (inactive) | -0.467 (inactive) | -6.3e-05 (inactive) | 0.00532 (inactive) | – | inactive | 0.349% (inactive) and -9.79% (inactive) | 5.43% (inactive) | 31.9% (inactive) |
| CNC(=O)Oc1ccc2c(c1)[C@]1(C)CCN(C)[C@@H]1N2C | 21.6% (inactive) | 88.6% | -22.9% (inactive) | 104% | -2.43 | -0.577 | -0.583 | -6.41% (inactive) | -0.435 (inactive) | 1.7e-05 (inactive) | 0.00657 (inactive) | – | inactive | -0.375% (inactive) and -9.03% (inactive) | 15.2% (inactive) | 36.1% (inactive) |
